# About 7,500 (2.1%) of roughly 360,000 compounds were called active. Another 20% or so got no clear call; they are omitted. The entries come from a sample that favours actives as a whole. Unmarked numbers belong to inactive results. The call rests on the fitted dose curve; in most records, active means well fitted inhibition curve with a large enough effect; inconclusive means small, poorly fitted or top-dose-only effect, or effect the other way; inactive means flat fitted curve, though single readings scatter.
# Experiment: Nrf2 qHTS screen for inhibitors; further: nearly all actives have a fitted effect of over 60% in size
# Conditions: A549 ARE-Fluc reporter, luciferase luminescence, 18-24 h; series mostly up to 46 µM; activity change, negative = inhibition: at the top concentration
# Outline: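 A549 ARE_Fluc cells, 5000/well, 5% FBS OPTI-MEM; compounds in dose-response, 18-24 h at 37 °C/5% CO2; CellTiter-Fluor viability read (Ex 405/Em 525), then BugLite luciferase luminescence = Nrf2 activity.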
# On the % scale 0 is the no-effect control and ±100 the full control effect; potency means the concentration at half of the fitted maximal effect.
SMILES,Potency,"activity change, negative = inhibition [%]"
COc1ccc(CCNC(=O)CSc2nc3[nH]ncc3c(=O)n2-c2cccc(C(F)(F)F)c2)cc1OC,–,-14.3
COc1cc(/C=N/NC(=O)c2ccccc2)ccc1OS(=O)(=O)c1ccccc1,–,0.205
COc1ccc(N2CCN(C(=O)C3CCCN(C(=O)c4cc5sccc5n4C)C3)CC2)cc1 (stereo not given),–,-16.8
CC1=CC(C)(C)N(C(=O)CSc2nnc(-c3ccccc3)o2)c2ccc(C)cc21,25.9 µM (active),–
Cc1ccc(CNC(=O)c2c(-c3ccccc3)noc2C)cc1,–,-5.27
CNC(=O)c1ccsc1NC(=O)c1ccc(S(=O)(=O)N2CCOCC2)cc1,–,-27.8
Cc1ccc(OCCNC(=O)c2cccc(S(=O)(=O)N3CCN(Cc4ccccc4)CC3)c2)cc1,11.6 µM (active),–
O=C(N[C@H]1C/C=C\C(c2ccc(F)cc2)N(Cc2ccccc2)C(=O)C1)OCC1c2ccccc2-c2ccccc21 (stereo not given in full),–,4.03
CCc1ccc(CN(C)Cc2nc(Cc3ccccc3)no2)nc1,–,0
COC(=O)c1c(NC(=O)CSc2nncs2)sc2c1CCCCC2,18.4 µM (active),–
CCN1CCN(CCNC(=O)c2ccc(/C=C3/Sc4ccccc4N(Cc4cccc(C)c4)C3=O)cc2)CC1,–,6.25
COc1cccc(CNc2ncc(-c3ccccc3)n2C)c1,–,0.973
Cc1cccc(CC2(O)C(=O)Nc3ccccc32)n1 (stereo not given),–,-21.7
COc1ccc(Oc2coc3cc(OC(=O)c4cncc(Br)c4)ccc3c2=O)cc1,–,-23.2
CCc1ccc(CN(C)C(C)C(=O)Nc2ccc(S(=O)(=O)N3CCCC3)cc2)cc1 (stereo not given),–,-9.67
C[C@H](CO)N1C[C@H](C)[C@@H](CN(C)Cc2ccc(-c3ccccc3)cc2)Oc2ccc(NC(=O)Cn3cnnn3)cc2C1=O,–,0.445
CCN1CCC2(CC1)N=C(c1ccc(F)cc1)C(=S)N2C(=O)c1ccc(C)cc1,16.4 µM (active),–
CCc1ccc(C2C(C(=O)Nc3ccccc3)=C(C)Nc3c(C(=O)Nc4ccc(C)cc4)cnn32)cc1 (stereo not given),–,-7.44
COCCOC(=O)C1=C(C)NC(=O)NC1c1ccc(Cl)cc1 (stereo not given),–,-1.05
COc1ccc(C2=NC3(CCCCC3)N(CC(=O)Nc3ccc(C(C)C)cc3)C2=O)cc1,–,-25.8
CC1=CC(C)(C)N(C(=O)CSc2nccn2C)c2cc(C)ccc21,–,0.891
Cc1ccc(C(=O)CC2(O)C(=O)N(CCc3ccccc3)c3ccc(Br)cc32)cc1 (stereo not given),–,-10.1
COc1ccc(NC(=O)/C(N=Nc2cccc(S(=O)(=O)Nc3ccc(SC(F)F)cc3)c2)=C(\C)O)cc1,–,-4.71
Cc1c(Cl)cccc1-c1ccc(CNCCCSc2nnnn2C)o1,–,-9.22

SMILES,Potency,"activity change, negative = inhibition [%]"
CNC(=S)N1CCN(c2ccccn2)CC1,–,-6.46
COc1ccc(CN2CCN(C(=O)c3cc(C4CC4)nn3-c3ccccc3)CC2)cc1F,–,-18.2
N#CCSc1nc2c(c(=O)n1Cc1ccccc1)C1(CCCC1)Cc1ccccc1-2,–,10.3
CC(OC(=O)c1cc2ccccc2[nH]1)C(=O)N(C)c1ccccc1 (stereo not given),–,-3.45
COc1ccc(NC(=O)Cn2c(=O)n(CCC(C)C)c(=O)c3cccnc32)cc1Cl,–,5.86
Cc1nn(Cc2ccccc2)c2c1C(c1ccccc1)C(C#N)=C(N)O2 (stereo not given),–,-4.1
Cc1ccccc1C(=O)NCCN=C1NS(=O)(=O)c2ccccc21,–,-8.96
CN(C)CCCNC(=O)/C=C/c1ccc(OCc2c(F)cccc2Cl)cc1,20.6 µM (active),–
CC(C)c1cc(N=O)cc(C(C)C)c1O,–,15.6
O=S(=O)(c1ccccc1)N1CCc2ccccc21,–,-4.14
O=C(CCC(=O)c1ccccc1)NCc1cccc(C(F)(F)F)c1,–,3.64
COc1ccc(N2CCN(C(=O)CSCc3nc(-c4ccccc4Cl)oc3C)CC2)cc1,1.84 µM (active),–
O=C(NCc1cccnc1)C(=O)NCC(c1cccnc1)N1CCN(c2ccccc2)CC1 (stereo not given),–,2.8
O=C(NCC1(N2CCCCC2)CCCCC1)c1cccc(S(=O)(=O)Nc2ccccc2Cl)c1,–,-12.6
COc1ccc(C(=O)NC(=S)NNC(=O)c2c(-c3ccccc3)noc2C)cc1,23.1 µM (active),–
CC1CCCCN1S(=O)(=O)c1ccc(C(=O)Nc2nnc(-c3cccs3)o2)cc1 (stereo not given),13 µM (active),–
CN(C(=O)c1cccc(NC(=O)Cc2ccc(NC(=O)C3CCCN(C(=O)C4CC4)C3)cc2)c1)C1CC1 (stereo not given),–,-18.1
Cc1ccc(-c2cn3c(n2)sc2cc(C(=O)NCCCc4ccccc4)ccc23)cc1,–,13.8
CC(=O)N1c2ccc(S(=O)(=O)N3CCCC(C(=O)NCc4ccc(Cl)cc4)C3)cc2CC1C (stereo not given),8.2 µM (active),–
COc1cc2c(-c3ccc4c(c3)OCO4)c(-c3ccsc3)oc(=O)c2cc1OC,–,-4.58
CCn1cc(C(=O)N2CCN(c3cc(Cl)ccc3C)CC2)c(=O)c2cc(S(=O)(=O)N3CCCC3)ccc21,–,-10.7
CN(C)C(=O)CCc1ccc2c3c([nH]c2c1)[C@]1(CCc2ccccc2)[C@@H](C(=O)N2CCCCC2)C[C@H](CC(=O)NCCC2=CCCCC2)C(=O)N1CC3,–,0.72
CCN(CC)S(=O)(=O)c1ccc(CNC(=O)CN2C(=O)NC3(CCc4ccccc43)C2=O)cc1 (stereo not given),–,-5.28
O=C1Nc2ccc(Br)cc2/C1=N/N=C/C1=C(N2CCOCC2)C(=C\c2ccccc2)/CC1,20.6 µM (active),–

SMILES,Potency,"activity change, negative = inhibition [%]"
CCCNC(=O)C(CC)n1nc(CC)n2c(cc3oc(C)cc32)c1=O (stereo not given),–,-22.5
O=C(CCn1c(=O)[nH]c2ccccc2c1=O)NCCCN1CCN(c2cccc(Cl)c2)CC1,–,-0.871
O=C1C=CC(=O)N1c1ccc(N2CCCCC2)cc1,25.9 µM (active),–
Cc1ccc(N2CCN(C3=NC(=O)/C(=C\c4cccs4)S3)CC2)cc1,–,-1.2
COc1cccc(Cn2c(SCc3ccc(C(=O)N4CCCCC4)cc3)nc3ccncc32)c1,18.4 µM (active),–
Cc1ccc(NC(=O)CCC(=O)N2CCC(c3ccccc3)=N2)cc1S(=O)(=O)N1CCCCC1,–,-25.3
S=C(Nc1cccc(Cl)c1)Nc1ccc2c(c1)OCCO2,–,2.75
O=C(N/N=C/c1ccccn1)c1cccnc1,–,-21
COc1ccc(C2=NC(c3ccncc3)=Nc3ccc(Br)cc3N2)cc1,–,-17.2
Cc1cc(OCC(=O)Nc2ncn[nH]2)c(C)c(C)c1Br,–,5.95
O=C(CCCCn1c(=O)c2ccccc2n(CC(=O)Nc2cccc(C(F)(F)F)c2)c1=O)NCc1ccc2c(c1)OCO2,–,-14.1
COc1ccc(S(=O)(=O)Nc2cccc3c2O[C@H](CN(C)S(=O)(=O)c2ccc(OC)cc2)[C@@H](C)CN([C@H](C)CO)C3=O)cc1,–,-25
CCc1cc2c(cc3c(=O)n(CC(=O)NCc4cccc(Cl)c4)nc(CC)n32)s1,–,3.17
CN(Cc1cccnc1)C(=O)c1cc(COc2ccc3ncccc3c2)on1,4.61 µM (active),–
COc1ccc(CCNC(=O)COc2cc(C)cc3oc(=O)c(C)c(C)c23)cc1OC,–,-9.86
COc1ccc(-n2c(C)cc(C(=O)COC(=O)c3cc(OC)c(OC)cc3NC(=O)c3cccs3)c2C)cc1,–,-0.74
CC(=O)c1c(C)[nH]c(C(=O)OCC(=O)Nc2c(C)n(C)n(-c3ccccc3)c2=O)c1C,–,-19
O=C1CC[C@@H]2CC3(C[C@@H]4CCN1[C@H]24)Nc1cc([N+](=O)[O-])ccc1NC3=NC1CCCCC1 (stereo not given in full),–,5.71
CC(=O)c1ccc(-c2nnc(CCC(=O)N(C)Cc3cnc4ccccn34)o2)s1,–,26.1
CCOc1ccc2[nH]c3nc(SCC(=O)NC4CCCC4)nnc3c2c1,–,3.92
NS(=O)(=O)c1ccc(NC(=O)COC(=O)c2c3c(nc4ccccc24)/C(=C\c2ccc4c(c2)OCO4)CCC3)cc1,–,-21.8
COc1ccc(CNC(=O)COC(=O)c2ccc(C)c(S(=O)(=O)N3CCOCC3)c2)cc1OC,–,-8.32
CC(NS(=O)(=O)c1ccc(Cl)cc1)C(=O)Nc1ccc2c(c1)OCCO2 (stereo not given),–,0.41
CCc1nn(CC(=O)Nc2cc(C)cc(C)c2)c(=O)c2cc3sccc3n12,–,9.2

SMILES,Potency,"activity change, negative = inhibition [%]"
Cc1cc(C)cc(NS(=O)(=O)c2ccc(Oc3ncc(C(F)(F)F)cc3Cl)cc2)c1,4.11 µM (active),–
Fc1ccc2[nH]c3c(N4CCN(Cc5ccc6c(c5)OCO6)CC4)ncnc3c2c1,10.3 µM (active),–
O=C1/C(=C\c2ccc(O)cc2)CCC1CNc1ccc(Cl)cc1 (stereo not given),–,7.1
CCc1ccc(S(=O)(=O)n2ccnc2)cc1,–,29.8
CC(C)(C)n1nnnc1C(c1ccc(F)cc1)N1CCN(Cc2ccc3c(c2)OCO3)CC1 (stereo not given),–,-7.86
O=C(CSc1nc2ccccc2c(=O)n1Cc1ccc(F)cc1)NCC1CCCO1 (stereo not given),–,6.13
O=C(Nc1cccc(Cl)c1N1CCOCC1)c1ccc2c(c1)OCCO2,23.1 µM (active),–
OCCCNc1nc(-c2ccccc2)c2cc(Cl)ccc2n1,–,-5.54
COc1cc2nc(SCc3ccc(F)cc3)n3nc(CCn4c(C)nc5ccccc54)nc3c2cc1OC,–,5.71
O=S(=O)(c1ccc(Br)cc1)c1nnn2c1nc(NC1CCCCCC1)c1sccc12,–,2.63
Cc1ccc(NC(=O)CCCNC(=O)c2ccc(Cl)cc2)cc1S(=O)(=O)N1CCCCC1,16.4 µM (active),–
Cc1cc(C2=NNC(=Nc3ccc(S(=O)(=O)N4CCOCC4)cc3)SC2)c(C)n1CC1CCCO1 (stereo not given),–,14
CC(=O)O[C@]1(C(C)=O)CC[C@H]2[C@@H]3C=C(C)C4=CC(=O)CC[C@]4(C)[C@H]3CC[C@@]21C,0.731 µM (active),–
CC1CCCCC1NCC(=O)Nc1ccccc1C(=O)Nc1ccccc1 (stereo not given),–,-0.522
Cc1ccc2nc(/C(C#N)=C\c3ccc(OC(=O)c4cccs4)cc3)[nH]c2c1,4.61 µM (active),–
Cc1cc(C)cc(C(=O)NC(CC(N)=O)c2ccc(N3CCC(N4CCCCC4)CC3)c([N+](=O)[O-])c2)c1 (stereo not given),–,-6.31
Cc1cccc(C(=O)N2c3nc(-c4ccco4)nn3C3(CCCCC3)[C@@H]3CCCC[C@@H]32)c1,–,-10.5
CCOC(=O)c1ccccc1C(=O)N1CCOCCOCCOCC1,–,14.3
CCN(C(=O)c1sc2cc(OC)ccc2c1Cl)c1ccccc1,–,-27.9
CCc1ccc(Oc2coc3cc(O)ccc3c2=O)cc1,7.31 µM (active),–
NC(=O)c1sc2nc3c(c(-c4ccccc4)c2c1N)CCC3,9.2 µM (active),–
O=C(NCC12CC3CC(CC(C3)C1)C2)c1cc2nc(-c3ccccc3)cc(C(F)(F)F)n2n1,–,14.3
Cc1nc2sc3c(c2c(=O)n1NC(=O)CCl)CCCC3,–,-11.4
